# In PubChem BioAssay AID1851 (National Center for Advancing Translational Sciences (NCATS), 2009):
# Where “and” joins values, the source holds several entries; their conditions need not be identical. Identical values can stand only once. Out of some 16,000 compounds screened, about 5,700 (36%) were called active. Not shown: some 24% with an inconclusive outcome. Calls come from the whole dose curve; as a rule, active = well fitted curve in the direction sought with a large enough effect; inconclusive = small, poorly fitted or top-dose-only effect, or effect the other way; inactive = no such curve, though single readings can be large or run the other way. The list shows a part of the results.
# Molecular target: Cytochrome P450 1A2 (Homo sapiens) (UniProt P05177)
# Test: Cytochrome panel assay with activity outcomes
# Conditions: recombinant CYP, pro-luciferin dealkylation, luminescence, p450-cyp1a2; series mostly up to 57.1 µM; activity, negative = inhibition: at the top concentration
# % is set by controls: 0 for no effect and ±100 for the full control effect.
# Chain of Cytochrome P450 1A2 (Homo sapiens) (P05177 whole entry, looked up): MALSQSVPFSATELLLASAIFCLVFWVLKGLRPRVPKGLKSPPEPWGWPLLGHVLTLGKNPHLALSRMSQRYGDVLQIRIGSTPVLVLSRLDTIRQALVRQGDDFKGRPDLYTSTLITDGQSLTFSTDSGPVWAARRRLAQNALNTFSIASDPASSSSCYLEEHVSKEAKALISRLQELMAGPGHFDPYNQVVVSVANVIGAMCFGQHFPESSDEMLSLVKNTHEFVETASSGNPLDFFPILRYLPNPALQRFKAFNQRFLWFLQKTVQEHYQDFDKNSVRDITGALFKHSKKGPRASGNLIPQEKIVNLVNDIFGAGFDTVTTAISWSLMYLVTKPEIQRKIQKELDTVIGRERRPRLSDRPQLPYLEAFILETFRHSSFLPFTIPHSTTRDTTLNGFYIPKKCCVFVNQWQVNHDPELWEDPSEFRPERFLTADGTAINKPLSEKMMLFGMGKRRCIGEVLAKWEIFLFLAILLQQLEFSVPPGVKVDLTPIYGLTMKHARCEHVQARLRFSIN
Structure (SMILES),AC50,"activity, negative = inhibition"
CCOC(=O)c1cc(-c2ccc(Cl)cc2)nc2c1c(C)nn2CCC#N,0.891 µM (active),–
CN(Cc1ccco1)c1ccnc(-c2cccc(C#N)c2)n1,0.398 µM (active),–
CC(=O)/C(=N\N=C(N)N)c1ccccc1,–,-17.2% [at 2.29 µM] (inactive)
Cc1ccc(-c2ncccc2OC(=O)C23CC4CC(CC(C4)C2)C3)cc1,14.1 µM (active),–
CC(C)[C@]1(Cl)CC[C@@H]2[C@]3(C)CCC[C@@](C)(C(=O)O)[C@H]3C[C@H](Cl)[C@@]2(Cl)[C@H]1Cl,–,-13% [at 11.4 µM] (inactive)
CCOc1cc(/C=N/NC(=O)CN2CCCCC2)ccc1OCc1ccccc1,–,-28.3% (inactive)
CN1CC[C@@]2(CCCN(C(=O)c3cccc(F)c3)C2)C1,–,5.25% (inactive)
COc1ncc2ncc(=O)n(C[C@H]3CCCO3)c2n1,15.8 µM (active),–
COc1ccccc1OCCOc1ccc(/C=C2/C(=N)N3OC(C)=CC3=NC2=O)cc1OC,–,-4.69% (inactive)
O=C(COc1ccc(Cl)cc1)Nc1ccc(N2CCN(C(=O)c3ccco3)CC2)cc1,–,8.86% (inactive)
Cc1cc2cc3c(C)cc(=O)oc3c(C)c2o1,1 µM (active),–
Cc1cc(N)n(-c2ccc3ccccc3c2)n1,2 µM (active),–
O=S(=O)(NCc1cccnc1)c1ccc(Cl)nc1,–,-6.12% (inactive)
CCc1ccc(NC(=O)CS(=O)CC(=O)NCCCc2ccccc2)cc1 (stereo unspecified),–,-19.7% (inactive)
O=C(NC1CCCCC1)C(c1ccccc1)N1CCOCC1 (stereo unspecified),–,-9.96% (inactive)
CCC1(C)Nc2ccccc2C(=O)N1O (stereo unspecified),–,-28.5% (inactive)
COc1ccc(-n2cccc2C=O)cc1OC,14.1 µM (active),–
CCN1C(=O)[C@H]2[C@H]3[C@H](O)[C@H](O)C/C(=N/NC(=O)OCc4ccccc4)[C@H]3CC[C@@H]2C1=O,–,-7.29% [at 11.4 µM] (inactive)
CCOc1ccc(N(C(=O)/C=C/C(=O)Nc2cc(C)on2)C(C(=O)NC2CCCC2)c2ccccc2C)cc1 (stereo unspecified),–,-14.5% (inactive)
COc1ccc(C(=O)N/N=C/c2cccc3cccnc23)cc1,2 µM (active),–
CC1CCN(C(=O)C2CCN(S(=O)(=O)c3cccc4nonc34)CC2)CC1,–,-0.137% (inactive)
COc1cccc(-c2ccc3ncnc(Nc4ccccc4)c3c2)c1,1 µM (active),–
Cc1cnc(CNc2ncncc2-c2ccccc2C)cn1,25.1 µM (active),–

Structure (SMILES),AC50,"activity, negative = inhibition"
Cn1ncc([N+](=O)[O-])c1C(=O)Nc1ccc2c(c1)OCCO2,1.26 µM (active),–
CC(C)c1cccc2cc3c(nc12)-c1cccc(=O)n1C3,0.501 µM (active),–
CN(C)c1nc(-c2ccoc2)nc2ccccc12,0.501 µM (active),–
O=C(CSCc1ccccc1)Nc1ccc(S(=O)(=O)N2CCOCC2)cc1,–,5.08% (inactive)
C#CCN(C)CCCOc1ccc(Cl)cc1Cl,631 nM (active) and 158 nM (active),–
C[C@H]1CC[C@H]2C(=O)N[C@H](Cc3ccccc3)C(=O)N2[C@@H]1c1ccccc1,–,-2.57% [at 11.4 µM] (inactive)
Fc1ccc(-c2[nH]ncc2-c2nnnn2-c2ccccc2)c(F)c1,–,-19% (inactive)
CCOCCCN1C(=O)CN(C2CCCCCC2)C(=O)C1c1ccc(OC)cc1 (stereo unspecified),–,-10.7% (inactive)
Cc1cccc(C(=O)NN(C)c2nc(-c3ccccc3)nnc2C(F)(F)F)c1,–,21.4% (inactive)
CN1CCN(c2nc(-c3cccc(C#N)c3)nc3ccccc23)CC1,1.58 µM (active),–
COc1ccc(Oc2nc3ccccc3nc2C(F)(F)F)cc1,1.12 µM (active),–
O=C(NCc1ccco1)c1nc2c(nnn2Cc2cccc(Cl)c2)c(=O)[nH]1,–,-10.5% (inactive)
COc1ccc(C(=O)c2cnc3ccccc3c2-c2ccccc2)cc1,15.8 µM (active),–
Cc1cnn(CCC(=O)NNC(=S)Nc2ccc(F)cc2)c1,–,5.71% (inactive)
CCCOc1cc(N)ccc1C(=O)OCCN(CC)CC,12.6 µM (active),–
Cn1nc(C(=O)NC2CCCCC2)c2ccccc2c1=O,12.6 µM (active),–
CC(C)(C)C(=O)Nc1ccnc(-c2cccnc2)n1,2.24 µM (active),–
CC(C)OCCCN1C(=O)c2ccccc2C1C(=O)NC1CCCCC1 (stereo unspecified),inactive,–
CCOC(=O)c1c(NC(=O)Cn2cc([N+](=O)[O-])cn2)sc2c1CCC2,2.82 µM (active),–
COc1ccc(C(=O)NC(=S)NCc2ccccc2)cc1,3.16 µM (active),–
O=[N+]([O-])c1ccc(C2=Nn3c(nnc3-c3ccc(Cl)cc3)SC2)o1,0.158 µM (active),–
CC(=O)OC[C@@H]1O[C@H](C/C=N\O[C@@H](C)CN2CCCc3nc(C)c(C)cc32)C=C[C@@H]1OC(C)=O,–,-4.85% [at 11.4 µM] (inactive)
CCN(CC)C(=O)C1CCN(S(=O)(=O)c2ccc3oc4ccccc4c3c2)CC1,–,-25.6% (inactive)
